Pf Dd2 inh: Plasmodium falciparum Dd2 growth inhibition. 120,000 compounds, 4.3% hits. AID 1347417. Potency, µM (doses to about 28.9 µM), for inactives: top-dose activity, negative = inhibition, most hits filed as inhibitors. P. falciparum Dd2 growth, SYBR Green, 72 h; active means well fitted inhibition curve with a large enough effect;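 further: plate controls were DMSO vehicle for no effect and reference drug for full effect; nearly all actives have a fitted effect of over 65% in size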
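Infected erythrocytes (Dd2, 0.3% parasitemia, 2.5% hematocrit final) are added to compound in RPMI-1640/Albumax II medium, grown 72 h at 37C in low oxygen, then lysed with saponin/Triton-X containing SYBR Green and read by fluorescence.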
* marks the source's active call; other numbers are inactive results; i = inactive; [ ] = remark or other dose. This excerpt belongs to a sample that is enriched for hits. Potency means the concentration at half of the fitted maximal effect.

SMILES | Pf Dd2 inh
O=C1NC2(CCCN(C(=O)c3ccc(C(F)(F)F)cc3)C2)COc2ccccc21 (configuration not stated) | -2%
CC1=NOC(C(=O)N2CCOc3c(O)cc(-c4nc(C)cnc4C)cc3C2)C1 (configuration not stated) | -13%
Cc1cccc(OC[C@H]2C[C@@H](NC(=O)c3c(-c4ccccc4)noc3C)[C@H](O)[C@@H]2O)n1 | 3%
O=C(NCc1ccc2c(c1)OCO2)C1CN(c2ccccc2)C(=O)N1 (configuration not stated) | i
COCc1nc2nccc(-c3ccc(Br)s3)n2n1 | -5%
CCOC(=O)c1[nH]c(C)c(CCC(=O)N2CCN(c3cccc(C)c3C)CC2)c1C | 0.35µM*
CCCN1CCN(c2ncnc3sc(C(=O)Nc4ccc(OC(F)(F)F)cc4)c(C)c23)CC1 | 5µM*
Cc1cc(C)c(NC(=O)Cn2c(=O)n(Cc3ccc(C(=O)NCc4ccc5c(c4)OCO5)cc3)c(=O)c3ccccc32)c(C)c1 | i
COc1cccc(CN2CCc3c(cc(C(=O)N4CCOCC4)n3C)C2)c1 | -16%
COc1ccccc1-c1cc(-c2cccnc2)nc2c(C)noc12 | -20%[44.1 µM]
Cc1ccc(C(=O)N[C@H]2CO[C@H]3[C@@H]2OC[C@H]3OC(=O)Nc2ccc(C(C)C)cc2)cc1 | -14%[44.1 µM]
COc1ccc(N2CCN(Cc3nc(-c4ccc(C)cc4)no3)CC2)cc1 | i
CC(C)NC(=O)C[C@@H]1O[C@H](CNS(=O)(=O)c2ccccc2)[C@@H](O)[C@H]1O | 31%[44.1 µM]
Cc1ccc2c(c1)N1C(=O)OC[C@@H]1CCN(C(=O)C1CCC1)C2 | -4%[44.1 µM]
CCOc1ccccc1NC(=O)N1CCCCCCN(C)C(=O)[C@H]2CCC[C@H]21 | 11µM*
COc1ccc(C(=O)N2CCCCCCNC(=O)[C@@H]3C[C@@H](c4nc(-c5cnccn5)no4)C[C@@H]32)cc1 | i
COc1cc(C(=O)N2CC[C@@]3(O)CCN(S(C)(=O)=O)C[C@H]3C2)ccn1 | -4%
Cc1cc(C)cc(NC(=O)[C@H]2CCC[C@H]2NC(=O)c2cnc(C)cn2)c1 | i
COc1ccccc1C1C=C(c2ccc(C(C)C)cc2)Nc2nnnn21 (configuration not stated) | i
O=S(=O)(C1CC1)N1CCC(c2nc(C3CC3)no2)C1 (configuration not stated) | 23%
CCc1ccc(NC(=O)C(=O)NCC(c2cccnc2)N2CCN(C)CC2)cc1 (configuration not stated) | -16%
O=C(NCc1cccnc1)c1nc(-c2ccc(Cl)nc2)c2ccccn12 | 58%
O=C(NC1CC1)[C@@H]1C[C@H](Oc2ccccc2)CN1C(=O)c1cccnc1 | 15%
Cc1cc(C)n(Cc2ccc(C(=O)NCC3Cn4cccc4CN3Cc3ccccc3)o2)n1 (configuration not stated) | 5µM*
Fc1ccc(Nc2cc3c(cn2)CN(Cc2ccncc2)CCN3)cc1Cl | 7.1µM*
SMILES | Pf Dd2 inh
Cc1ccc(C(=O)N2CCCN(Cc3ccncc3)C(c3ccccc3)CC(=O)NCC2)cn1 (configuration not stated) | i
COCc1ncc(C)n1CCNC(=O)c1cc(-c2ccccc2C)n[nH]1 | -15%
CC(C)c1ccc(CN(Cc2ccco2)c2cnc(S(C)(=O)=O)nc2C(=O)Nc2ccc(F)cc2)cc1 | 11µM*
CNC(=O)[C@@H]1CN(C(=O)c2cncc(Br)c2)C[C@H]1CO | 8%
Cc1[nH]c2c(F)cccc2c1CC(=O)N1CCCC2(CC1)CN(C)C(=O)O2 (configuration not stated) | -2%
Cc1nc2n(n1)C(C(=O)Nc1ccccc1)CC(=O)N2 (configuration not stated) | -1%
CC(C)[S+](=O)([O-])N1CCC(c2nnc3n2C(C(=O)O)CC3)CC1 (configuration not stated) | 18%
Cc1ccc(OCc2nc(C3CN(C(=O)C4CCCO4)C3)no2)cc1 (configuration not stated) | 8%
CCc1ccccc1Nc1nn2c(=O)c3ccc(C(=O)NC(C)c4ccccc4)cc3nc2s1 (configuration not stated) | 1µM*
Cc1nc(N2CCC(NC(=O)Cc3cccc(F)c3)CC2)cc(C(F)(F)F)n1 | -1%
CCOC(=O)C1CCCN(C(=O)CC(c2cccc([N+](=O)[O-])c2)c2c[nH]c3c(CC)cccc23)C1 (configuration not stated) | 13µM*
CCc1nc(CC)n2ccn(Cc3cccc(C#N)c3)c(=O)c12 | i
Cc1ccccc1CN1CCC(CNc2ncnc3onc(-c4ccc(Cl)cc4)c23)CC1 | 8.9µM*
COc1cc(Cl)c(C)cc1NC(=O)Cn1ccn2nc(-c3ccccc3)c(CO)c2c1=O | -9%
COc1ccc(Nc2cnc3ccc(-c4ccc(OC)c(OC)c4)nn23)cc1 | 1.1µM*
O=C(NC1CCCCC1)N1CCC(OC2CCN(Cc3ccccc3)CC2)CC1 | 213%
Cc1ccc(C2=NC3(CCN(C(=O)Cc4ccccc4Cl)CC3)ON2)cc1 | 11µM*
Cc1ccc(-n2nnnc2CNC(=O)c2ccccc2S(C)(=O)=O)cc1C | i
O=C(CN1C(=O)NC2(CCCCC2)C1=O)Nc1cccc(C(F)(F)F)c1 | -23%
CCOCC(=O)N1CCCC1c1nc(CCOc2cccc(C)c2)no1 (configuration not stated) | 25%
CCc1ccc(NC(=O)C2CCCN(S(=O)(=O)c3cccc4nsnc34)C2)cc1 (configuration not stated) | -11%
CCN1CCC(N(Cc2ccc3c(c2)OCO3)C(=O)Nc2ccccc2OC)CC1 | -24%
CCOCCn1c(=O)n(C(CC)C(=O)NC(C)(C)C)c2cc(C(=O)O)cnc21 (configuration not stated) | -4%
CCC1=C(C(=O)OC)C(c2ccccc2F)N2C(CC(=O)N3CCCC3)=CSC2=N1 (configuration not stated) | -12%

Screening results deposited in PubChem BioAssay by National Center for Advancing Translational Sciences (NCATS).
